Reference: the supplement of paper PMC12494721
Structures can show the parent of a compound that is named as a salt.

Legend:
Conditions in all cases: incubation time: 27 h, anaerobic, 37 °C;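 for the amine columns active = adjusted P below 0.05 in both replicates with a change the same way and a mean fold change under 0.8 or over 1.25; inactive = the rest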
[1] = test system: Clostridium sporogenes DSM 1664; assay: growth (OD595) fold change vs plate DMSO controls (fold change (ratio)); higher = more growth
Procedure, shortened: (§1)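 Shaken 96-well cultures in mGAM, grown anaerobically for 27 h at 37 °C, were read at 595 nm. OD came from blank-subtracted readings, corrected for background with 20 µM compound solutions in water and scaled by a calibration factor of 5. Growth is the fold change versus the plate's median DMSO control. Values average 2 biological replicates, and any fold change above 1.5 is NA.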

Escherichia coli IAI1 [2] = assay: as above
Procedure, shortened: as §1

[3] = test system: Klebsiella aerogenes DSM 30053; assay: as above
Procedure, shortened: as §1

[4] = test system: Ruminococcus gnavus DSM 108212; assay: as above
Procedure, shortened: as §1

[5] = test system: Klebsiella aerogenes DSM 30053; assay: fold change of Histamine concentration vs plate DMSO controls (fold change (ratio)); higher = more amine produced, active = hit call of the paper (significant change in both replicates, either direction)
Procedure, shortened: (§2)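 Extracts of whole anaerobic mGAM cultures were analysed for amines by LC–triple-quadrupole MS with dynamic MRM and external calibration curves, with drift corrected within batch. Four gut strains were grown at 37 °C for 27 h in 80 µL wells with compounds at 20 µM final, sweeteners at 50 µM final. Each value expresses fold change over plate DMSO controls. The average of 2 biological replicates is shown.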

[6] = test system: Clostridium sporogenes DSM 1664; assay: fold change of Tryptamine concentration vs plate DMSO controls (fold change (ratio)); higher = more amine produced, active = hit call of the paper (significant change in both replicates, either direction)
Procedure, shortened: as §2

[7] = test system: Ruminococcus gnavus DSM 108212; assay: as above
Procedure, shortened: as §2

Escherichia coli IAI1 [8] = assay: fold change of Putrescine concentration vs plate DMSO controls (fold change (ratio)); higher = more amine produced, active = hit call of the paper (significant change in both replicates, either direction)
Procedure, shortened: as §2

[9] = test system: Klebsiella aerogenes DSM 30053; assay: as above
Procedure, shortened: as §2

Escherichia coli IAI1 [10] = assay: fold change of Cadaverine concentration vs plate DMSO controls (fold change (ratio)); higher = more amine produced, active = hit call of the paper (significant change in both replicates, either direction)
Procedure, shortened: as §2

[11] = test system: Klebsiella aerogenes DSM 30053; assay: as above
Procedure, shortened: as §2

[12] = test system: Ruminococcus gnavus DSM 108212; assay: fold change of 2-Phenylethylamine concentration vs plate DMSO controls (fold change (ratio)); higher = more amine produced, active = hit call of the paper (significant change in both replicates, either direction)
Procedure, shortened: as §2

Row | SMILES | growth [1] | growth (Escherichia coli IAI1 [2]) | growth [3] | growth [4] | fold change of Histamine concentration [5] | fold change of Tryptamine concentration [6] | fold change of Tryptamine concentration [7] | fold change of Putrescine concentration (Escherichia coli IAI1 [8]) | fold change of Putrescine concentration [9] | fold change of Cadaverine concentration (Escherichia coli IAI1 [10]) | fold change of Cadaverine concentration [11] | fold change of 2-Phenylethylamine concentration [12]
1 | Cc1ccc(Nc2c(F)cccc2Cl)c(CC(=O)O)c1 [Lumiracoxib] (20 µM) | 0.867 | 0.984 | 1.1 | 1.08 | 0.88 (inactive) | 0.956 (inactive) | 0.971 (inactive) | 1.02 (inactive) | 1.02 (inactive) | 1.02 (inactive) | 1.03 (inactive) | 0.994 (inactive)
2 | Clc1ccccc1C(c1ccccc1)(c1ccccc1)n1ccnc1 [Clotrimazole] (20 µM) | 0.97 | 0.974 | 0.998 | 0.513 | 0.999 (inactive) | 0.977 (inactive) | 0.887 (inactive) | 0.997 (inactive) | 1.02 (inactive) | 0.955 (inactive) | 1.01 (inactive) | 0.929 (inactive)
3 | CN(C(=O)C(Cl)Cl)c1ccc(OC(=O)c2ccco2)cc1 [Diloxanide furoate] (20 µM) | 1.1 | 0.998 | 1.01 | 0.993 | 1 (inactive) | 0.918 (inactive) | 0.915 (inactive) | 1.02 (inactive) | 1 (inactive) | 0.973 (inactive) | 0.997 (inactive) | 0.979 (inactive)
4 | CC(=O)OC[C@H]1O[C@@H]([S-])[C@H](OC(C)=O)[C@@H](OC(C)=O)[C@@H]1OC(C)=O.CCP(CC)CC.[Au+] [Auranofin] (20 µM) | 0.978 | 1.02 | 0.951 | 0.00158 | 0.65 (active) | 0.49 (active) | 0.05 (active) | 0.925 (inactive) | 0.89 (inactive) | 0.996 (inactive) | 0.972 (inactive) | 0.0596 (active)
5 | O=C(O)COc1nn(Cc2ccccc2)c2ccccc12 [Bendazac] (20 µM) | 1.19 | 1.05 | 1.05 | 1.02 | 0.954 (inactive) | 0.948 (inactive) | 0.986 (inactive) | 0.975 (inactive) | 1 (inactive) | 0.973 (inactive) | 1 (inactive) | 0.993 (inactive)
6 | CC(CCc1ccccc1)NCC(O)c1ccc(O)c(C(N)=O)c1 (configuration not stated) [Labetalol hydrochloride] (20 µM) | 1.09 | 0.963 | 0.974 | 0.85 | 0.944 (inactive) | 1 (inactive) | 0.967 (inactive) | 1.01 (inactive) | 0.996 (inactive) | 0.923 (inactive) | 1 (inactive) | 0.939 (inactive)
7 | CN1C(=O)CC(c2ccccc2)C1=O (configuration not stated) [Phensuximide] (20 µM) | 0.976 | 1.28 | 0.996 | 1.05 | 1.04 (inactive) | 1.03 (inactive) | 1.03 (inactive) | 1.21 (inactive) | 1.01 (inactive) | 1.01 (inactive) | 0.989 (inactive) | 1.02 (inactive)
8 | N[C@@H](Cc1ccc(O)c(O)c1)C(=O)O [Levodopa] (20 µM) | 1.09 | 0.977 | 0.989 | 0.94 | 1.05 (inactive) | 1.03 (inactive) | 1.03 (inactive) | 1 (inactive) | 1.02 (inactive) | 0.975 (inactive) | 0.997 (inactive) | 1.04 (inactive)
9 | CC[C@H]1OC(=O)C[C@@H](O)[C@H](C)[C@@H](O[C@@H]2O[C@H](C)[C@@H](O[C@H]3C[C@@](C)(O)[C@@H](O)[C@H](C)O3)[C@H](N(C)C)[C@H]2O)[C@@H](CC=O)C[C@@H](C)C(=O)/C=C/C(C)=C/[C@@H]1CO[C@@H]1O[C@H](C)[C@@H](O)[C@@H](OC)[C@H]1OC [Tylosin] (20 µM) | 0 | 0.953 | 0.966 | 0.0976 | 0.792 (inactive) | 0.0522 (active) | 0.0892 (active) | 0.849 (inactive) | 1.05 (inactive) | 0.984 (inactive) | 1.02 (inactive) | 0.105 (active)
10 | CC(C)(C)NC(=O)[C@H]1CC[C@H]2[C@@H]3CC[C@H]4NC(=O)C=C[C@]4(C)[C@H]3CC[C@]12C [Finasteride] (20 µM) | 1.18 | 0.998 | 1.05 | 1.24 | 0.977 (inactive) | 0.973 (inactive) | 1.06 (inactive) | 0.983 (inactive) | 0.982 (inactive) | 0.913 (inactive) | 1.01 (inactive) | 1.12 (inactive)
11 | CC[C@H](C)[C@H](N)C1=N[C@H](C(=O)N[C@@H](CC(C)C)C(=O)N[C@H](CCC(=O)O)C(=O)N[C@H](C(=O)N[C@H]2CCCCNC(=O)[C@H](CC(N)=O)NC(=O)[C@@H](CC(=O)O)NC(=O)[C@H](Cc3cnc[nH]3)NC(=O)[C@@H](Cc3ccccc3)NC(=O)[C@H]([C@@H](C)CC)NC(=O)[C@@H](CCCN)NC2=O)[C@@H](C)CC)CS1 [Bacitracin] (20 µM) | 1 | 1.05 | 1.02 | 0.0384 | 0.999 (inactive) | 1.02 (inactive) | 0.0521 (active) | 1.18 (inactive) | 1.01 (inactive) | 1.01 (inactive) | 1 (inactive) | 0.0535 (active)
